Test results as given in PubChem BioAssay AID1159580 (chemical genetic matrix, 2015).
About 2,000 (36%) of roughly 5,500 compounds were called active. Roughly 18% stayed inconclusive and do not appear here. Cut-off read from the data, not from the text of the source: active = normalized growth mostly below about 0.91 (no sharp cut-off); inconclusive = no clear call, values can overlap the other calls; inactive = mostly above about 0.92. Some of the results follow.

Experiment: chemical genetic growth profiling, strain panel (AID 1159580);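 note: tested at 20 µM; growth read once vehicle control cultures reached saturation at 30 °C; 1 = growth at the plate median or of vehicle wells; lower values mean less growth of the strain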
Conditions: growth OD

Measured: normalized growth

N=C(N)N
inactive: S. cerevisiae deletion strains, locus YJR075W, strain HOC1, stronger effect = lower value 0.988 | S. cerevisiae deletion strains, locus YKL009W, strain mrt4, stronger effect = lower value 0.997 | S. cerevisiae deletion strains, locus YKL068W, stronger effect = lower value 0.982 | S. cerevisiae deletion strains, locus YKL085W, strain MDH1 (second series), stronger effect = lower value 0.97 | S. cerevisiae deletion strains, locus YKL085W, strain MDH1, stronger effect = lower value 0.97 | S. cerevisiae deletion strains, locus YKL160W, strain elf1, stronger effect = lower value 1 | S. cerevisiae deletion strains, locus YKL190W, strain CNB1, stronger effect = lower value 0.993 | S. cerevisiae deletion strains, locus YKR001C, strain vps1, stronger effect = lower value 0.996 | S. cerevisiae deletion strains, locus YKR026C, strain gcn3, stronger effect = lower value 0.999 | S. cerevisiae deletion strains, locus YKR091W, strain srl3, stronger effect = lower value 1 | S. cerevisiae deletion strains, locus YLL001W, strain dnm1, stronger effect = lower value 0.993 | S. cerevisiae deletion strains, locus YLL026W, stronger effect = lower value 0.994 | S. cerevisiae deletion strains, locus YLL041C, strain sdh2, stronger effect = lower value 1 | S. cerevisiae deletion strains, locus YLR027C, strain aat2, stronger effect = lower value 1.01 | S. cerevisiae deletion strains, locus YLR039C, strain RIC1, stronger effect = lower value 1.01 | S. cerevisiae deletion strains, locus YLR058C, strain SHM2, stronger effect = lower value 0.999 | S. cerevisiae deletion strains, locus YLR102C, strain apc9, stronger effect = lower value 0.986 | S. cerevisiae deletion strains, locus YLR113W, strain HOG1, stronger effect = lower value 0.996 | S. cerevisiae deletion strains, locus YLR221C, strain rsa3, stronger effect = lower value 0.982 | S. cerevisiae deletion strains, locus YLR258W, strain gsy2, stronger effect = lower value 0.996 | S. cerevisiae deletion strains, locus YLR262C, strain YPT6 (second series), stronger effect = lower value 0.991 | S. cerevisiae deletion strains, locus YLR262C, strain YPT6, stronger effect = lower value 1.01 | S. cerevisiae deletion strains, locus YLR268W, strain sec22, stronger effect = lower value 0.937 | S. cerevisiae deletion strains, locus YLR320W, strain mms22, stronger effect = lower value 0.983 | S. cerevisiae deletion strains, locus YLR330W, strain CHS5, stronger effect = lower value 0.991 | S. cerevisiae deletion strains, locus YLR342W, strain FKS1 (second series), stronger effect = lower value 1.13 | S. cerevisiae deletion strains, locus YLR342W, strain FKS1, stronger effect = lower value 0.993 | S. cerevisiae deletion strains, locus YLR357W, strain rsc2, stronger effect = lower value 0.977 | S. cerevisiae deletion strains, locus YLR370C, strain arc18, stronger effect = lower value 1.01 | S. cerevisiae deletion strains, locus YLR371W, strain rom2, stronger effect = lower value 0.961 | S. cerevisiae deletion strains, locus YLR384C, strain iki3, stronger effect = lower value 0.985 | S. cerevisiae deletion strains, locus YLR418C, strain cdc73, stronger effect = lower value 1.02 | S. cerevisiae deletion strains, locus YML016C, strain PPZ1, stronger effect = lower value 1 | S. cerevisiae deletion strains, locus YML032C, strain rad52, stronger effect = lower value 0.96 | S. cerevisiae deletion strains, locus YML120C, strain ndi1, stronger effect = lower value 1.02 | S. cerevisiae deletion strains, locus YML124C, strain tub3, stronger effect = lower value 0.991 | S. cerevisiae deletion strains, locus YMR058W, strain fet3, stronger effect = lower value 1 | S. cerevisiae deletion strains, locus YMR078C, strain ctf18, stronger effect = lower value 0.967 | S. cerevisiae deletion strains, locus YMR125W, strain sto1, stronger effect = lower value 0.996 | S. cerevisiae deletion strains, locus YMR129W, stronger effect = lower value 0.992 | S. cerevisiae deletion strains, locus YMR205C, strain PFK2, stronger effect = lower value 1.01 | S. cerevisiae deletion strains, locus YMR223W, strain ubp8, stronger effect = lower value 1.02 | S. cerevisiae deletion strains, locus YMR231W, strain pep5, stronger effect = lower value 0.994 | S. cerevisiae deletion strains, locus YMR263W, strain SAP30, stronger effect = lower value 0.992 | S. cerevisiae deletion strains, locus YMR307W, strain GAS1, stronger effect = lower value 1.14 | S. cerevisiae deletion strains, locus YNL067W, strain RPL9B, stronger effect = lower value 0.987 | S. cerevisiae deletion strains, locus YNL071W, strain lat1, stronger effect = lower value 1.01 | S. cerevisiae deletion strains, locus YNL128W, strain TEP1, stronger effect = lower value 0.995 | S. cerevisiae deletion strains, locus YNL153C, strain GIM3, stronger effect = lower value 1 | S. cerevisiae deletion strains, locus YNL183C, strain NPR1, stronger effect = lower value 0.949 | S. cerevisiae deletion strains, locus YNL209W, strain ssb2, stronger effect = lower value 1.02 | S. cerevisiae deletion strains, locus YNL233W, strain BNI4, stronger effect = lower value 0.994 | S. cerevisiae deletion strains, locus YNL248C, strain rpa49, stronger effect = lower value 0.92 | S. cerevisiae deletion strains, locus YNL250W, strain rad50, stronger effect = lower value 0.99 | S. cerevisiae deletion strains, locus YNL271C, strain bni1, stronger effect = lower value 0.993 | S. cerevisiae deletion strains, locus YNL298W, strain CLA4, stronger effect = lower value 0.999 | S. cerevisiae deletion strains, locus YNL307C, strain MCK1, stronger effect = lower value 0.991 | S. cerevisiae deletion strains, locus YNL322C, strain KRE1 (second series), stronger effect = lower value 0.997 | S. cerevisiae deletion strains, locus YNL322C, strain KRE1, stronger effect = lower value 0.993 | S. cerevisiae deletion strains, locus YNR049C, strain mso1, stronger effect = lower value 0.991 | S. cerevisiae deletion strains, locus YNR052C, strain pop2, stronger effect = lower value 0.971 | S. cerevisiae deletion strains, locus YOL006C, strain TOP1, stronger effect = lower value 0.979 | S. cerevisiae deletion strains, locus YOL012C, strain htz1 0.806 | S. cerevisiae deletion strains, locus YOL147C, strain pex11, stronger effect = lower value 0.976 | S. cerevisiae deletion strains, locus YOR001W, strain rrp6, stronger effect = lower value 0.949 | S. cerevisiae deletion strains, locus YOR061W, strain CKA2, stronger effect = lower value 0.991 | S. cerevisiae deletion strains, locus YOR069W, strain VPS5, stronger effect = lower value 0.999 | S. cerevisiae deletion strains, locus YOR070C, strain gyp1, stronger effect = lower value 0.979 | S. cerevisiae deletion strains, locus YOR080W, strain dia2, stronger effect = lower value 0.979 | S. cerevisiae deletion strains, locus YOR083W, strain WHI5, stronger effect = lower value 1.01 | S. cerevisiae deletion strains, locus YOR106W, strain vam3, stronger effect = lower value 1.01 | S. cerevisiae deletion strains, locus YOR136W, strain idh2, stronger effect = lower value 0.986 | S. cerevisiae deletion strains, locus YOR144C, strain elg1, stronger effect = lower value 0.977 | S. cerevisiae deletion strains, locus YOR184W, strain ser1, stronger effect = lower value 0.974 | S. cerevisiae deletion strains, locus YOR231W, strain MKK1, stronger effect = lower value 1.02 | S. cerevisiae deletion strains, locus YOR265W, strain rbl2, stronger effect = lower value 0.998 | S. cerevisiae deletion strains, locus YOR270C, strain vph1, stronger effect = lower value 0.969 | S. cerevisiae deletion strains, locus YOR290C, strain snf2, stronger effect = lower value 0.975 | S. cerevisiae deletion strains, locus YOR316C, strain cot1, stronger effect = lower value 0.965 | S. cerevisiae deletion strains, locus YPL051W, strain arl3, stronger effect = lower value 0.983 | S. cerevisiae deletion strains, locus YPL055C, strain LGE1, stronger effect = lower value 1.01 | S. cerevisiae deletion strains, locus YPL078C, strain atp4, stronger effect = lower value 1.01 | S. cerevisiae deletion strains, locus YPL106C, strain sse1, stronger effect = lower value 1.01 | S. cerevisiae deletion strains, locus YPL240C, strain hsp82, stronger effect = lower value 0.999 | S. cerevisiae deletion strains, locus YPL241C, strain CIN2, stronger effect = lower value 0.998 | S. cerevisiae deletion strains, locus YPL256C, strain CLN2, stronger effect = lower value 1.07 | S. cerevisiae deletion strains, locus YPR119W, strain clb2, stronger effect = lower value 0.974 | S. cerevisiae deletion strains, locus YPR141C, strain kar3, stronger effect = lower value 0.982 | S. cerevisiae deletion strains, locus YPR163C, strain tif3, stronger effect = lower value 0.976 | S. cerevisiae deletion strains, locus YPR167C, strain met16, stronger effect = lower value 0.971 | S. cerevisiae deletion strains, strain wtn01, stronger effect = lower value 0.981 | S. cerevisiae strains, strain wild type, stronger effect = lower value 1
